# From PubChem BioAssay (NCI)
# Compounds without any hit were thinned out: in the full panel of roughly 83,000, 20% have a hit.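 48-hour exposure, single concentration, 96-well plates; percent growth endpoint where 0 means no net growth. Active: below 10.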 A number with no mark means an inactive call. Calls of active or inactive are those of the source.
# Assays:
# Assay in all cases: NCI-60 one-dose screen, 48 h (100 = growth as untreated, 0 = no growth, -100 = all killed)
# SK-MEL-2 melanoma = settings: 10 µM unless noted
# EKVX NSCLC = settings: 10 µM
# SN12C renal = settings: 10 µM unless noted
# UO-31 renal = settings: 10 µM unless noted
# TK-10 renal = settings: 10 µM unless noted
# ACHN renal = settings: 10 µM unless noted
# CAKI-1 renal = settings: 10 µM unless noted
# A498 renal = settings: 10 µM unless noted
# CCRF-CEM leukemia = settings: 10 µM
# MOLT-4 leukemia = settings: 10 µM unless noted
# SR leukemia = settings: 10 µM unless noted
# RPMI-8226 leukemia = settings: 10 µM unless noted
# OVCAR-8 ovarian = settings: 10 µM unless noted
# OVCAR-5 ovarian = settings: 10 µM unless noted
# OVCAR-4 ovarian = settings: 10 µM unless noted
# SK-OV-3 ovarian = settings: 10 µM unless noted
# IGROV1 ovarian = settings: 10 µM unless noted
# OVCAR-3 ovarian = settings: 10 µM unless noted
# HS 578T breast = settings: 10 µM unless noted
# NCI/ADR-RES ovarian = settings: 10 µM unless noted
Structure (SMILES),growth (SK-MEL-2 melanoma),growth (EKVX NSCLC),growth (SN12C renal),growth (UO-31 renal),growth (TK-10 renal),growth (ACHN renal),growth (CAKI-1 renal),growth (A498 renal),growth (CCRF-CEM leukemia),growth (MOLT-4 leukemia),growth (SR leukemia),growth (RPMI-8226 leukemia),growth (OVCAR-8 ovarian),growth (OVCAR-5 ovarian),growth (OVCAR-4 ovarian),growth (SK-OV-3 ovarian),growth (IGROV1 ovarian),growth (OVCAR-3 ovarian),growth (HS 578T breast),growth (NCI/ADR-RES ovarian)
COc1cc(OC)cc(-c2ccc(-c3ccc(C(=N)N)cc3)s2)c1,-58.3% (active),-83.6% (active),-76.9% (active),-78% (active),-83.7% (active),-90% (active),-93.7% (active),-92% (active),-59.7% (active),-48.8% (active),-4.93% (active),-58.2% (active),-27.8% (active),-82% (active),-67.5% (active),-81.9% (active),-71.1% (active),-86.2% (active),-51.8% (active),-51.4% (active)
CCCC(=O)NNc1[nH]c(-c2ccc(OC)cc2)cc1C(=O)OCC,94.6%,108%,110%,85.8%,-16.1% (active),73.1%,91.1%,95.8%,5.87% (active),3.23% (active),106%,98.4%,110%,95.7%,117%,113%,18.1%,90%,97.7%,106%
CCCCCSc1ccc2nc(NC(=O)OCCC)sc2c1,51.7%,34.2%,57.4%,51.8%,70.1%,42.8%,32.4%,11.2%,20.3%,30.7%,34.2%,29.6%,65.8%,86.3%,35.1%,41.9%,55.4%,13.3%,23.9%,22.7%
CC(=O)Nc1nc(C)c(C(=O)NNS(=O)(=O)c2ccccc2)s1,2.86% (active),113%,105%,91.8%,161%,115%,121%,121%,114%,117%,155%,135%,101%,106%,112%,109%,9.33% (active),136%,112%,118%
Cc1nc(NC(=S)Nc2ccc(F)cc2)sc1C(=O)NNC(=S)Nc1ccc(F)cc1,3.22% (active),63.2%,71.8%,38.7%,43.5%,65.3%,101%,53.6%,40.1%,36.5%,81.6%,-16.8% (active),87.4%,86.3%,42.8%,94%,51.7%,56.6%,72.4%,78.1%
COC(=O)c1ccc2[nH]c(O)c(C(=Nc3ccc(N(C)C(=O)CN4CCN(C)CC4)cc3)c3ccc([N+](=O)[O-])cc3)c2c1,43.2%,88.1%,27.4%,65.6%,72.2%,54.3%,19%,25.9%,21.2%,8.41% (active),5.48% (active),31%,37%,94.3%,46.9%,22.5%,19.1%,53.6%,27.6%,104%
CCOC(=O)c1cc(-c2ccc(OC)cc2)[nH]c1NNC(=O)CCOC,103%,101%,107%,77%,63.7%,107%,88.8%,77.8%,57.8%,58.1%,87.7%,98.2%,106%,100%,113%,105%,2.76% (active),82.5%,104%,125%
O=C(Nc1ccccc1)Nc1ccc(Nc2ncnc3sc4c(c23)CCCC4)cc1,114%,102%,99.3%,71.6%,124%,101%,100%,83.4%,92.4%,89.5%,97.9%,99.3%,107%,119%,107%,99.6%,107%,103%,85.3%,107%
